# Values joined by “and” are separate entries in the source; they are usually repeats but may differ in a detail not shown here. Equal entries are not always repeated. The source holds several records for some structures; these can differ, active in one and inactive in another. Active and inactive are the calls of the source.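 Rule for the calls, unless noted: active = inhibition at or above 50% relative to wild type and mutant plate controls; inactive = inhibition below 50%.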
# What was measured:
# [1] = inhibitors of TNFa-induced NFkB p65 translocation, primary screen, imaging, HUVEC, MLSMR starter and 10KST1 sets (AID 438;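 active = inhibition above 20% together with a positive visual image hit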;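 note: compound added about 3h40 before a 20 min TNFalpha stimulation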;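 for inhibition: signal is the nuclear over cytoplasmic p65 intensity ratio per well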); conditions: HUVEC TNFa-induced p65 nuclear translocation; cell count: measured here: nuclei count (cytotoxicity indicator), at 2.08 µM; inhibition: at 2 µM, stronger effect = higher value, 0% TNFa-plus-vehicle, 100% no-TNFa wells
# [2] = inhibitors of mutant huntingtin aggregation, primary screen, imaging, exon1htt(103Q)mCFP cells, high-content imaging (AID 483;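 active = visual image review flags a hit and inhibition of aggregation exceeds 20%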;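 note: compound exposure lasted 3 days before fixation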;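 for nuclei count: percent of the per-plate median nuclei count of sample wells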); conditions: exon1htt(103Q)mCFP cell line, aggregate imaging, at 2 µM; inhibition of aggregation: stronger effect = higher value; nuclei count: measured here: cell count, toxicity
# [3] = inhibitors of E-selectin induction by TNFa, primary screen, imaging, HUVEC, immunofluorescence, MLSMR starter and 10KST1 sets (AID 487;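 active = visually confirmed hit in the image check and inhibition above 20%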;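 for inhibition: signal is fraction of cell area covered by stained E-selectin grains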;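 for nuclei count: 100% = median nuclei count of all wells on the same plate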); conditions: HUVEC TNFalpha-induced E-selectin immunofluorescence imaging, at 2 µM; inhibition: stronger effect = higher value; nuclei count: measured here: cell number, toxicity
# [4] = DUSP6 inhibitors restoring Erk phosphorylation by chemical complementation, primary imaging in DUSP6-transfected HeLa (AID 609;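 active = compounds giving at least 50% inhibition in the cell-based MKP-3 phosphatase rescue imaging test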;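 for inhibition: phospho-Erk level distribution per well compared with pooled transfected vehicle control wells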); conditions: HeLa MKP-3 transfected, phospho-Erk imaging KS statistic, at 10 µM, cells stimulated with TPA for 15 min
# [5] = molecular target: Dual specificity protein phosphatase 6 (Homo sapiens) (UniProt Q16828); test: as above; conditions: HeLa MKP-3 transfected, phospho-Erk imaging KS statistic; at 10 µM; stronger effect = higher value; cells stimulated with TPA for 15 min
# Dual specificity protein phosphatase 6 (Homo sapiens), sequence (Q16828 whole entry, looked up): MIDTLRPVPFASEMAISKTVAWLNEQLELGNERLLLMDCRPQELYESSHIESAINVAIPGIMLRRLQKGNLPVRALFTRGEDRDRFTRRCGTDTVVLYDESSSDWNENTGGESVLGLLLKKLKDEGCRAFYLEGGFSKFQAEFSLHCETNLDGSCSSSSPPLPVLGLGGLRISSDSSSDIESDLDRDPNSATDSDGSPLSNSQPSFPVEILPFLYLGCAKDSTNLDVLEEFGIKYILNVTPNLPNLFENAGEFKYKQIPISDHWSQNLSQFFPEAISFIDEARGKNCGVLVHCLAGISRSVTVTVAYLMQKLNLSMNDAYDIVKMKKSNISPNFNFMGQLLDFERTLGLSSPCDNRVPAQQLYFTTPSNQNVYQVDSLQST
# [6] = molecular target: Voltage-gated potassium channel subunit beta-2 (Rattus norvegicus) (UniProt P62483); test: KvBeta enzyme negative modulators, primary screen, biochemical, NADPH fluorescence (AID 622;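 active = fluorescence slope higher than the sample average by over 3 SD, cut at about -0.22 in these data, passing the limit was not always enough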;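 note: slope of raw intensity against log time taken from 70 to 1610 s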); conditions: recombinant KvBeta, 4-cyanobenzaldehyde reduction, at 10 µM, stronger effect = higher value
# Voltage-gated potassium channel subunit beta-2 (Rattus norvegicus), sequence (P62483 whole entry, looked up): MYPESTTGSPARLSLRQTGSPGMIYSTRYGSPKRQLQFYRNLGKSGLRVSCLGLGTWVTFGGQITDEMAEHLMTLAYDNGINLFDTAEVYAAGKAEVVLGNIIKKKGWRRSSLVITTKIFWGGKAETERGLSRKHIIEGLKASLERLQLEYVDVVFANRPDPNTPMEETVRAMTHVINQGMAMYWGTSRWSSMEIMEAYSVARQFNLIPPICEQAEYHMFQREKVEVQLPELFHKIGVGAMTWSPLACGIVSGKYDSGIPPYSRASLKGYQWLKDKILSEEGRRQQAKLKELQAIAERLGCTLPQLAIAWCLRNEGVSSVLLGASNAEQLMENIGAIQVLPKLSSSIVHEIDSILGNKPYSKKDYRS
# [7] = molecular target: Voltage-gated potassium channel subunit beta-2 (Rattus norvegicus) (UniProt P62483); test: KvBeta positive modulators, primary screen, biochemical, NADPH fluorescence (AID 623;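 active = NADPH fluorescence slope more negative than the mean of all samples by about 3 SD, 99.7% confidence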;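 note: fluorescence intensity change per second fitted from 20 to 320 s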); conditions: Recombinant KvBeta, NADPH fluorescence decrease slope, 10 min; at 10 µM; stronger effect = lower value
# [8] = molecular target: Alpha-2C adrenergic receptor (Homo sapiens) (UniProt P18825); test: modulators of alpha2C/GIRK thallium flux, primary screen, cell-based, HEK293 alpha2C/GIRK1/2 (AID 624;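 active = fluorescence slope after compound addition differing from the mean of all screened samples at 99.7% confidence, in either direction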;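 note: slope of fluorescence ratio to pre-addition baseline per second over 15 to 24 s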); conditions: thallium flux BTC fluorescence, at 10 µM, actives lie on both sides
# Alpha-2C adrenergic receptor (Homo sapiens), sequence (P18825 whole entry, looked up): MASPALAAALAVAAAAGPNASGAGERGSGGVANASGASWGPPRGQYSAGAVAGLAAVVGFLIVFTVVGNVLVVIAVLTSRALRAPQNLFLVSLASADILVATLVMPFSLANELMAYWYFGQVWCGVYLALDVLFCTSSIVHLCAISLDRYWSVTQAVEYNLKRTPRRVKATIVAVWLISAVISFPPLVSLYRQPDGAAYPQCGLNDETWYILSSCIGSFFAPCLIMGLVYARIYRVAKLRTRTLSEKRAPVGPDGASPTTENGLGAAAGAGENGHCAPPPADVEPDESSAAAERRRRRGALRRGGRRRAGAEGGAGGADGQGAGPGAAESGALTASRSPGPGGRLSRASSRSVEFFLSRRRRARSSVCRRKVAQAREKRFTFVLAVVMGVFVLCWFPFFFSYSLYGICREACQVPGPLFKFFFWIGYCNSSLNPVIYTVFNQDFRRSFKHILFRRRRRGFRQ
# [9] = inhibitors of larval lipid processing in zebrafish, primary screen, whole organism, PED6 fluorescence, gall bladder and intestine (AID 686;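 active = a full or partial loss of lipid-probe fluorescence in the fish gall bladder, intestine or both, judged by eye; inactive = no fluorescence loss, or compound toxic to the fish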;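 note: larvae 5 to 7 days old with five fish per well; signal comes from phospholipase A2 cleavage of quenched PED6 carried via bile; overnight exposure to compound and PED6 before scoring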); conditions: Zebrafish larvae PED6 lipid processing, fluorescence scoring; screened at 20 µM (by protocol)
# [10] = inhibitors of Chlamydomonas gravitaxis, primary screen, whole organism, Chlamydomonas reinhardtii, WT vs cilia-less mutant, absorbance, 96-well (AID 463189); conditions: OD600 absorbance, 2 days, at 10 µM, stronger effect = higher value;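 note: 0% = wild type cc124 cells in DMSO and 100% = ciliumless bld1 mutant cells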
# [11] = inhibitors of Sendai virus-induced IRF3 signaling, primary screen, TLR/RLR signaling modifier project, cell-based, Sendai virus stimulus, luciferase, 10K MLSCN set (AID 602276;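 active = inhibition at or above 50% at 10 µM; inactive = inhibition below 50%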;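 note: firefly luciferase from ISG56 promoter only with Renilla not read in this screen; 0% = Sendai virus plus DMSO and 100% = medium plus DMSO without virus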); conditions: HEK293 RL24 IRF3 luciferase reporter, at 10 µM, stronger effect = higher value
# [12] = inhibitors of poly I:C-induced TLR3 signaling, primary screen, cell-based, poly I:C stimulus, luciferase, 10K MLSCN set (AID 602277;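 active = inhibition of the reporter signal at or above 50%; inactive = inhibition below 50%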); conditions: HEK293-TLR3 RL24 IRF3 luciferase reporter, at 10 µM, stronger effect = higher value
# [13] = measured here: cell density z-score
# [14] = measured here: nuclear c-Myc green intensity z-score
# [15] = measured here: nuclear pErk red intensity z-score, stronger effect = higher value
SMILES,cell count [1],inhibition [1],inhibition of aggregation [2],nuclei count [2] [%],inhibition [3],nuclei count [3],"z-score [4, 13]","z-score [4, 14]","z-score [4, 15]",inhibition [5],fluorescence slope [6],NADPH fluorescence slope [7],slope [8],outcome [9],inhibition [10],inhibition [11],inhibition [12]
Cc1nc2sccn2c(=O)c1CCN1CCC(=C(c2ccc(F)cc2)c2ccc(F)cc2)CC1,597,-5.2% (inactive),4% (inactive),104,-80.7% (inactive),112%,0.864,0.124,-0.385,27.9% (inactive),-0.459 (inactive),-4.2e-05 (inactive),0.0045 (inactive),inactive; toxic,29.2% (inactive) and 168% (active),12% (inactive),-6.25% (inactive)
CC(C)(C)OC(=O)N1CC=C2C(C#N)=C(N)C(C#N)(C#N)[C@H](c3cccnc3)[C@H]2C1,461,-13.5% (inactive),45.1% (active),70.7,28.8% (inactive),112%,-1.09,-0.413,0.348,-0.624% (inactive),-0.387 (inactive),-4.5e-05 (inactive),0.00436 (inactive),inactive,2.34% (inactive),11.2% (inactive),10.3% (inactive)
O=C(CSc1nnc(-c2ccco2)c(-c2ccco2)n1)Nc1ccccc1,582,-9.5% (inactive),-9.2% (inactive),100,-30.7% (inactive),123%,0.318,-1.08,1.26,1.6e-07% (inactive),-0.358 (inactive),-1.6e-05 (inactive),0.00359 (inactive),inactive,17.3% (inactive),-13.8% (inactive),6.55% (inactive)
O=C(O)Cc1ccc(-c2ccccc2)cc1,636,-3% (inactive),-7.3% (inactive),105,-30.6% (inactive),123%,1.25,0.515,-0.372,19% (inactive),-0.444 (inactive),-4.7e-05 (inactive),0.00497 (inactive),inactive,-15% (inactive),8.68% (inactive),34.8% (inactive)
c1ccc(Cc2nnc3n2CCCCC3)cc1,427,-7.4% (inactive),0.9% (inactive),104,-122% (inactive),114%,-1.13,-0.00465,-0.441,-0.608% (inactive),-0.55 (inactive),-4.5e-05 (inactive),0.0052 (inactive),inactive,22.9% (inactive),13.8% (inactive),22.9% (inactive)
CCN(CC)CCN1C(=O)C(=O)/C(=C(/O)c2ccc(OC(C)C)cc2)C1c1ccncc1 (stereo not given),529,-5.6% (inactive),3% (inactive),116,-8.2% (inactive),104%,-0.653,-0.46,-0.356,-6.48% (inactive),-0.356 (inactive),4.4e-05 (inactive),0.00527 (inactive),inactive,-14% (inactive),8.32% (inactive),8.84% (inactive)
CC(=O)[C@@]1(O)CC[C@H]2[C@@H]3C[C@H](C)C4=CC(=O)CC[C@]4(C)[C@H]3CC[C@@]21C,734,-6.2% (inactive),0.8% (inactive),108,-107% (inactive),113%,1.42,-0.494,-1.54,3.45% (inactive),-0.486 (inactive),-0.000112 (inactive),0.0052 (inactive),inactive,-2.53% (inactive),-4.16% (inactive),43.2% (inactive)
Nc1nc(Cl)nc2c1ncn2[C@H]1C[C@H](O)[C@@H](CO)O1,522 and 557,-10.7% (inactive) and -11.5% (inactive),-36.7% (inactive),10,-143% (inactive) and -17% (inactive),133% and 106%,1.67 and -3.27,-1.09 and -0.338,-0.372 and -0.606,7.39% (inactive) and -2.46% (inactive),-0.46 (inactive) and -0.431 (inactive),-2e-05 (inactive) and -2.2e-05 (inactive),0.00559 (inactive) and 0.00513 (inactive),inactive,18.6% (inactive) and -15.6% (inactive),12.3% (inactive) and 18.7% (inactive),41.2% (inactive) and 27.6% (inactive)
CC(C)C[C@H](NC(=O)[C@@H]1O[C@H]1C(=O)O)C(=O)NCCCCN=C(N)N,565,1.2% (inactive),14.2% (inactive),93.3,-70.2% (inactive),120%,0.0952,-0.437,0.847,3.45% (inactive),-0.492 (inactive),-4.3e-05 (inactive),0.00515 (inactive),inactive,9.72% (inactive),13.8% (inactive),45.3% (inactive)
CC1(C)CC(=O)C2=C(C1)N(CC1CCCO1)C(=O)C2(O)C(F)(F)F (stereo not given),503,6.9% (inactive),-2.8% (inactive),108,-123% (inactive),123%,-0.368,0.41,-0.669,1.75% (inactive),-0.492 (inactive),-1.2e-05 (inactive),0.00532 (inactive),inactive,29.7% (inactive),-0.648% (inactive),98% (active)
CC(=O)OC(C)C[N+](C)(C)C (stereo not given),551,2.7% (inactive),-10.4% (inactive),93.2,-37.2% (inactive),109%,-0.162,0.661,-1.46,5.42% (inactive),-0.469 (inactive),-5.5e-06 (inactive),0.0149 (active),inactive,4.19% (inactive) and 8.31% (inactive),8.52% (inactive),29.7% (inactive)
Nc1nc2ccc(OC(F)(F)F)cc2s1,540,-0.5% (inactive),-1.7% (inactive),86.1,-27.8% (inactive),107%,2.05,-1.62,-0.877,36.7% (inactive),-0.427 (inactive),2.4e-05 (inactive),0.00474 (inactive),inactive,4.87% (inactive) and -11.8% (inactive),-14.6% (inactive),-58.1% (inactive)
OC[C@H]1O[C@@H](n2cnc3c(Nc4ccccc4)ncnc32)[C@H](O)[C@@H]1O,606,-3.3% (inactive),17.1% (inactive),104,-19.9% (inactive),107%,1.07,-1.93,-0.432,-0.828% (inactive),-0.459 (inactive),-4.6e-05 (inactive),0.00784 (inactive),inactive,-14.4% (inactive),-32.6% (inactive),-55.1% (inactive)
CC(=O)Oc1cccc2c1C(=O)c1c(OC(C)=O)cc(C(=O)O)cc1C2=O,646,3.9% (inactive),6.8% (inactive),105,-52.7% (inactive),124%,-1.09,-1.04,-0.102,-9.66% (inactive),-0.438 (inactive),-4.5e-05 (inactive),0.00622 (inactive),inactive,-7.39% (inactive),4.71% (inactive),26.5% (inactive)
CCN(CC)C(=O)CSC1=C(C#N)C(c2ccco2)C(C(=O)OCCOC)=C(C)N1 (stereo not given),393,-8.6% (inactive),15.4% (inactive),104,-184% (inactive),152%,0.81,-0.0131,1.47,-3.98% (inactive),-0.378 (inactive),-3e-05 (inactive),0.00415 (inactive),inactive,14% (inactive),2.19% (inactive),16.7% (inactive)
CC(C)Cc1nc(N2CCN(C(=O)c3ccco3)CC2)c(C#N)c2c1CCC2,615,2% (inactive),-13.4% (inactive),106,-37.8% (inactive),116%,0.33,2.04,-0.551,-1.75% (inactive),-0.498 (inactive),-7e-05 (inactive),0.00426 (inactive),inactive,-2% (inactive),10.7% (inactive),12.6% (inactive)
CCOC(=O)CC(=O)CSc1[nH]c(=O)cc(C)c1C#N,653,-6% (inactive),5.4% (inactive),96.3,28.4% (inactive),132%,-1.3,0.221,-0.165,11% (inactive),-0.403 (inactive),-6.7e-05 (inactive),0.0053 (inactive),inactive,6.76% (inactive),3.57% (inactive),10% (inactive)
O=C(O)CCc1cc(I)c(Oc2ccc(O)c(I)c2)c(I)c1,623,-9.5% (inactive),-4.4% (inactive),107,-120% (inactive),127%,1.17,-0.143,0.645,9.37% (inactive),-0.522 (inactive),-5.4e-05 (inactive),0.00395 (inactive),inactive,3.29% (inactive),21.3% (inactive),34.6% (inactive)
CN(C)CCCN1c2ccccc2Sc2ccc(Cl)cc21,556,0% (inactive),14.2% (inactive),101,-64.8% (inactive),123%,1.02,0.553,-0.0543,-0.828% (inactive),-0.472 (inactive),-6e-05 (inactive),0.00356 (inactive),inactive,67.6% (active) and 162% (active),16.5% (inactive),40.1% (inactive)
O=C(O)CCCCCCC1C(=O)NC(=O)N1CCC(O)C1CCCCC1 (stereo not given),579,-9.7% (inactive),-6.4% (inactive),97.8,-76.1% (inactive),116%,-0.528,-0.266,1.03,-0.493% (inactive),-0.507 (inactive),-5.2e-05 (inactive),0.00541 (inactive),inactive,1.26% (inactive),15.9% (inactive),36.2% (inactive)
